# According to PubChem BioAssay:
# Calls of active or inactive are those of the source.
# Assays:
# [1] = test system: Human papillomavirus type 1a protein E7 (residues 44-93); test: HPV1a E7 fragment binders on microarrays, primary screen, biochemical, small-molecule microarray, residues 44-93, 635 nm fluorescence (AID 1108); details: small-molecule microarray binding, fluorescence 635 nm; higher = more signal;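 also: E7 fragment applied at 1 µg/mL in TBST for 1 h at 4 C; score combines spot fluorescence with its signal to noise ratio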
# [2] = modulators of HCV replicon luciferase signal, primary screen, HCV replication inhibitor project, Huh7 cells, luciferase reporter (AID 1109); details: 48 h, higher = more signal;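 also: huh7 hepatoma cells harbouring a luciferase neomycin HCV replicon reporter; luciferase luminescence as measure of HCV replicon replication; test concentration not given here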
# [3] = target: Left-right determination factor 2 (Homo sapiens) (UniProt O00292); test: LEFTY2 binders on small-molecule microarrays, primary screen, biochemical, small-molecule microarray, 635 nm fluorescence scan (AID 1110); details: LEFTY2 binding, higher = more signal
# Sequence of Left-right determination factor 2 (Homo sapiens) (O00292 whole entry, looked up): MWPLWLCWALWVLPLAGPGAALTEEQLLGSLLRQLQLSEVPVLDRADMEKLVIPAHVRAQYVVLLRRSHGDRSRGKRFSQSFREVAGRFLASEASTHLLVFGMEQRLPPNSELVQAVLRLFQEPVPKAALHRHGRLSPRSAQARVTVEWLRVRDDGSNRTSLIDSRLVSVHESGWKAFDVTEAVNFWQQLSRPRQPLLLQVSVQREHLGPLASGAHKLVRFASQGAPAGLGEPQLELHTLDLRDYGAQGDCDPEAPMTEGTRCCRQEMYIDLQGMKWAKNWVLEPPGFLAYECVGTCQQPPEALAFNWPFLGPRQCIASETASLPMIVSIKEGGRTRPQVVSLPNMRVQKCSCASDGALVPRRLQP
# [4] = target: Calmodulin-1 (Homo sapiens) (UniProt P0DP23); test: CALM1 binders on microarrays, EGTA buffer, profiling panel, biochemical, small-molecule microarray, Cy5-labelled CALM1 (AID 1111); details: Cy5-CALM1 binding fluorescence, higher = more signal;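 also: labelled calmodulin applied in Tris saline Tween buffer holding calcium plus EGTA and DTT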
# [5] = target: Calmodulin-1 (Homo sapiens) (UniProt P0DP23); test: calcium-bound CALM1 binders on microarrays, profiling panel, artefact control for SMM control-protein annotation, biochemical, small-molecule microarray, Cy5-labelled CALM1, plus calcium (AID 1112); details: Cy5-CALM1 binding fluorescence, higher = more signal;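 also: score merges spot fluorescence with signal to noise from triplicate slides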
# [6] = small-molecule microarray binders of probe aWnt5a, primary screen, biochemical, biotinylated probe, 635/667 nm fluorescence (AID 1113); details: higher = more signal;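 also: score merges 667 nm fluorescence intensity with signal-to-noise per printed feature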
# [7] = small-molecule microarray binders of probe aShh, primary screen, biochemical, biotinylated probe, 635/667 nm fluorescence (AID 1114); details: higher = more signal;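 also: probe is biotin-labelled aShh protein from a stem cell growth factor screen; measures binding of labelled protein to compounds printed on the slide; score merges feature fluorescence at 667 nm with signal-to-noise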
# [8] = small-molecule microarray binders of probe aNog, primary screen, biochemical, biotinylated probe, 635/667 nm fluorescence (AID 1115); details: higher = more signal;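 also: probe is biotinylated aNog protein used at 0.15 µg/mL for 1 h at 4 C; z-score combines 667 nm fluorescence of each spot with its signal to noise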
# [9] = target: Torsin-1A-interacting protein 1 (Homo sapiens) (UniProt Q5JTV8); test: LAP1 binders from COS7 cell lysate, primary screen, small-molecule microarray, 635/667 nm fluorescence (AID 1116); details: COS7-hLAP1 lysate binding, 635 nm fluorescence, higher = more signal
# Sequence of Torsin-1A-interacting protein 1 (Homo sapiens) (Q5JTV8 whole entry, looked up): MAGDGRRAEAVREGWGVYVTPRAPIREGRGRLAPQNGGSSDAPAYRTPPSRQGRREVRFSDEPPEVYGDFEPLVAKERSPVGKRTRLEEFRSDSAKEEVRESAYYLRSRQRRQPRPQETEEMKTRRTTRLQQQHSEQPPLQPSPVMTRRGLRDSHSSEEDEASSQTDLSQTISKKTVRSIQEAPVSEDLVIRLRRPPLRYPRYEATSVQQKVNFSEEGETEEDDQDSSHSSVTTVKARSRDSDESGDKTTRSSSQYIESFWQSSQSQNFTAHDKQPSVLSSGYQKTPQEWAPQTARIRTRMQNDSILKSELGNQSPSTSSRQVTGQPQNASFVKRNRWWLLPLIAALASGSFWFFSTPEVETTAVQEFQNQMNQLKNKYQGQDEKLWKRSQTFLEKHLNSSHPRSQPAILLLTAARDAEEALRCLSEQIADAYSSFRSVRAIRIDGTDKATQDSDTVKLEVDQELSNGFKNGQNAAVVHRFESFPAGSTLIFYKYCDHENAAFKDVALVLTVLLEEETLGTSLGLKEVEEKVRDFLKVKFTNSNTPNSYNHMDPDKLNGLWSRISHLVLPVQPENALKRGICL
# [10] = target: Alpha-bungarotoxin (Bungarus multicinctus) (UniProt P60615); test: alpha-bungarotoxin binders on microarray, profiling panel, artefact control for SMM control protein annotation, biochemical, small-molecule microarray, Alexa647 label, 635/667 nm fluorescence (AID 1117); details: alpha-BTX-A647 binding fluorescence, higher = more signal
# Sequence of Alpha-bungarotoxin (Bungarus multicinctus) (P60615 whole entry, looked up): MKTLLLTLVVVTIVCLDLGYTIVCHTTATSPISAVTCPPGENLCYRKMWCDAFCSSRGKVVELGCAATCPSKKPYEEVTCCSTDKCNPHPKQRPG
# Albumin (Bos taurus) = Albumin (Bos taurus) (UniProt P02769); test: bovine serum albumin binders on microarray, profiling panel, artefact control for SMM control protein annotation, biochemical, small-molecule microarray, Alexa647 label, 635/667 nm fluorescence (AID 1118); details: BSA-A647 binding, fluorescence 635 nm, higher = more signal;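 also: score merges 667 nm emission intensity and signal-to-noise per printed compound spot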
# Sequence of Albumin (Bos taurus) (P02769 whole entry, looked up): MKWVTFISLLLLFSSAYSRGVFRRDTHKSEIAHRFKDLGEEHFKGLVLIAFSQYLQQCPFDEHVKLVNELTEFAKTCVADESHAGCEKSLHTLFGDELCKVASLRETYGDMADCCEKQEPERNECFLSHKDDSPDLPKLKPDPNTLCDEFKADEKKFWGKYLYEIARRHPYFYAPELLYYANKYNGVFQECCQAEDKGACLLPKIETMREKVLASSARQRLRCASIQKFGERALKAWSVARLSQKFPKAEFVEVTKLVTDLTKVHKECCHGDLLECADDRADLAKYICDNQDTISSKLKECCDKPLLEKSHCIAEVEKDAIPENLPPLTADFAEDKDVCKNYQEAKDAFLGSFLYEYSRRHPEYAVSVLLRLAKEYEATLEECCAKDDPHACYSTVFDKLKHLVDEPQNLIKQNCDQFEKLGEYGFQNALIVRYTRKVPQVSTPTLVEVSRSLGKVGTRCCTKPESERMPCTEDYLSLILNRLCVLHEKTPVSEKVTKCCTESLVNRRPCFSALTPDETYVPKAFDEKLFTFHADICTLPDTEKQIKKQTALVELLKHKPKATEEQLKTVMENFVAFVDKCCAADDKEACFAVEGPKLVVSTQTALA
# [11] = small-molecule microarray binders of probe aXIP, primary screen, biochemical, NeuroSMM set, 635/667 nm fluorescence (AID 1119); details: higher = more signal, called active from +8 up or from −8 down;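 also: probe is the protein aXip251-270 applied at 1 µg/mL to compound-printed slides; binding of probe to printed compounds measured as 667 nm fluorescence plus signal to noise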
# [12] = small-molecule binders of probe aNOTCH3, primary screen, biochemical, small-molecule microarray, 635/667 nm fluorescence (AID 1120); details: higher = more signal;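 also: probe is a biotin-tagged antibody raised against NOTCH3 rather than NOTCH3 protein; score merges spot fluorescence near 667 nm with spot signal to noise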
# [13] = small-molecule binders of probe aNOTCH2, primary screen, biochemical, small-molecule microarray, 635/667 nm fluorescence (AID 1121); details: higher = more signal;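 also: score merges feature fluorescence read at 667 nm with its signal to noise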
# [14] = target: Carbonic anhydrase 2 (Homo sapiens) (UniProt P00918); test: CAII small-molecule binders, profiling panel, biochemical, small-molecule microarray, Alexa647-labelled CAII (AID 1122); details: CAII-A647 binding fluorescence, higher = more signal
# [15] = COS7 lysate on small-molecule microarray, probe aHis, 635 nm (AID 1123); details: COS7 cell lysate, fluorescence, higher = more signal;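 also: z-score combines 667nm fluorescence intensity with signal-to-noise per printed compound spot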
# [16] = compound binding in COS7 lysate, probe aLAP1, primary screen, cell lysate, small-molecule microarray (AID 1124); details: probe aLAP1, fluorescence, higher = more signal;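 also: lysate comes from COS7 cells expressing LAP1 and is applied at 0.3 µg/mL; score merges spot fluorescence near 667 nm with signal-to-noise over triplicate slides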
# Sam68 (KHDRBS1) = test: Sam68 small-molecule binders, primary screen, biochemical, small-molecule microarray, 635 nm fluorescence (AID 1125); details: small-molecule microarray binding, higher = more signal;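 also: score merges 667 nm channel intensity with signal to noise over triplicate slides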
# [17] = test system: Chordin-like protein 2 (CHRDL2); test: CHRDL2 small-molecule binders, primary screen, biochemical, small-molecule microarray, 635 nm fluorescence (AID 1126); details: small-molecule microarray binding, fluorescence 635 nm; higher = more signal;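 also: printed compound slides probed with Chrdl2 protein at 4 µg/mL for 1 h at 4 C; score merges 667 nm emission intensity with signal to noise over three replicate slides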
# [18] = target: Concanavalin-A (Canavalia ensiformis) (UniProt P02866); test: ConA small-molecule binders, primary screen, artefact control for SMM control protein annotation, biochemical, small-molecule microarray, Alexa647 label, 635 nm (AID 1127); details: ConA-A647 binding fluorescence, higher = more signal;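 also: z combines 667 nm emission intensity with signal-to-noise across three replicate slides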
# Sequence of Concanavalin-A (Canavalia ensiformis) (P02866 whole entry, looked up): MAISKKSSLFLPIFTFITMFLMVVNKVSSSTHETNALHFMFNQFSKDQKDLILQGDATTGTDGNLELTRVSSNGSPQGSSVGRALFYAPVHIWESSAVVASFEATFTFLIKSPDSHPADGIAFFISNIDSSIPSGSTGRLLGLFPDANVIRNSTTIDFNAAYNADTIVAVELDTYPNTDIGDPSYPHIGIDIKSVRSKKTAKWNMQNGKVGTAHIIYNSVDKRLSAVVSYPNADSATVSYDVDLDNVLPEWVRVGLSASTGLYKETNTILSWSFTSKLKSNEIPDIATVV
Compound,composite z-score [1],z-score [2],composite z-score [3],composite z-score [4],composite z-score [5],composite z-score [6],composite z-score [7],composite z-score [8],composite z-score [9],composite z-score [10],composite z-score (Albumin (Bos taurus)),composite Z-score [11],composite z-score [12],composite z-score [13],composite z-score [14],composite z-score [15],composite z-score [16],composite z-score (Sam68 (KHDRBS1)),composite z-score [17],composite z-score [18]
COC(=O)[C@@]1(Cc2ccc(OC)cc2)[C@H]2c3cc(C(=O)N4CCCC4)n(Cc4cc(F)c(F)c(F)c4)c3C[C@H]2CN1C(=O)c1ccccc1,1.37,0.323,0.342,2.69,1.59,1.11,2.22,1.07,1.52,2.06,1.04,0.188 (inactive),1.69,0.882,0.765,3.06,1,1.3,-0.593,1.21
CC(C)(C)N1CC=CC23O[C@@H]4C=CCCOC(=O)C4[C@H]2C(=O)N(CCCCCO)[C@@H]3C1=O (stereo not given in full),0.433,0.651,-0.316,-0.582,-0.839,-0.0327,0.0796,-0.206,2.15,-0.949,0.568,0.08 (inactive),0.285,-0.175,0.874,0.518,0.726,0.598,-0.503,-0.339
COc1ccc(O[C@H]2C=C[C@@H](c3ccccc3)O[C@@H]2COC(=O)CCC(C)=NO[C@@H](C)c2cc(-c3c(C)cc(C)cc3C)no2)cc1,-1.13,-1.15,-0.965,-0.977,-0.55,-0.194,0.255,-0.0207,-1.16,-0.707,-0.0567,-0.314 (inactive),-0.187,-0.153,-0.505,-0.451,-0.522,-0.822,-0.654,-1.63
COC(=O)C1=C(C)[C@@H](O)[C@@H](C)[C@H](c2c(OC)c(OC)c(C)c(OC)c2OC)O1,-0.685,-0.566,0.494,-0.628,-0.787,-0.171,-0.0011,-0.135,0.272,0.138,0.529,-0.461 (inactive),-0.0615,-0.14,0.298,0.206,-0.064,-0.441,0.336,0.484
C=CCN1C(=O)[C@]2(O[C@H](CCn3cc(CCO)nn3)[C@@H]([Si](C)(C)c3ccc(OC)cc3)[C@@H]2C)c2cc(N3CCOC3=O)ccc21,1.07,-3.46,-0.264,0.504,-0.463,-0.0403,-0.0356,-0.0841,1.52,0.465,0.617,-0.217 (inactive),-0.161,-0.104,0.368,1.88,1.21,0.448,-0.34,1.13
Cc1ccc(C2CC=C(C(=O)O)CN2S(=O)(=O)c2ccc(C)cc2)cc1 (stereo not given),1.35,0.602,-0.403,0.189,0.15,0.0018,-0.271,0.241,0.743,0.802,0.921,-0.326 (inactive),0.0203,-0.0567,0.78,0.93,0.953,1.32,0.193,1.12
Cc1ccc(F)cc1S(=O)(=O)N[C@@H]1CCN(Cc2ccc(CC(C)C)cc2)C1,0.135,-3.88,-0.185,-0.793,-0.328,-0.23,-0.138,-0.272,0.464,0.0331,0.118,-0.316 (inactive),-0.249,-0.208,0.013,0.193,0.172,0.499,0.266,-1.47
CC(CCC(=O)OC[C@H]1O[C@H](C#Cc2ccccc2)C=C[C@@H]1Oc1ccc(C)cc1)=NOC[C@@H](O)COCc1ccco1,-0.412,-0.635,-5.42,-1.49,-1.96,-0.426,-0.206,-0.732,-1.87,-0.818,-0.515,-0.142 (inactive),-0.781,-0.306,-0.451,-0.128,-0.547,-1.96,-3.83,-3.95
CC(CCC(=O)OC[C@H]1O[C@H](C#Cc2ccccc2)C=C[C@@H]1Oc1ccc(C)cc1)=NO[C@@H](C)c1cn([C@H](CO)Cc2ccccc2)nn1,0.507,-1.97,0.381,-0.329,-0.385,-0.152,0.108,-0.12,-0.0538,1.76,0.0449,-0.684 (inactive),0.0026,-0.0907,-0.122,-0.053,-0.592,0.297,0.145,0.27
CCOC(=O)[C@H](CC(C)C)NC(=O)CCC1CC(OC(=O)NCc2cccc3ccccc23)CC2(CCCC(COC(=O)NCCc3ccccc3OC)O2)O1 (stereo not given in full),1.38,-1.24,0.488,1.3,0.371,-0.124,-0.214,-0.335,0.607,0.588,0.752,0.0898 (inactive),-0.155,-0.0708,0.211,0.398,0.251,1.3,0.566,1.11
C#CCCCON=C1C[C@@H](O)[C@@H](O)[C@@H]2[C@@H]3C(=O)N([C@@H](C)c4ccccc4)C(=O)[C@@H]3CC[C@H]12,0.207,-0.638,0.45,0.0505,-0.602,0.0354,0.0796,-0.285,0.418,0.375,0.161,-0.26 (inactive),0.0494,-0.0554,-0.0339,-0.0684,0.0595,0.513,0.523,0.282
